# Screening results: PubChem, National Center for Advancing Translational Sciences (NCATS)
# Shown are actives, neighbours in structure and some others; about 11% of the full set was active somewhere.
# IMPase Li inh = qHTS Assay for Identifying the Cell-Membrane Permeable IMPase Inhibitors: Potentiation with Lithium. 0.35% of 210,000 active. Potency, µM (titrated, usually from 59.4 µM), without a hit: top-dose activity, negative = IMPase inhibition, most hits filed as inhibitors. CHO-M1 cells, IP1 TR-FRET (IP-One), carbachol + lithium; active means well fitted curve in the direction sought with a large enough effect; inconclusive means small, poorly fitted or top-dose-only effect, or another doubt; inactive means no such curve, though single readings can be large; an effect the other way counts as inactive or inconclusive;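 further: IP1 builds up when IMPase is blocked and the TR-FRET signal falls; potency means the concentration at half of the fitted maximal effect; plate controls were basal vehicle for no effect and high inhibitor control for full effect; nearly all actives have a fitted effect of over 50% in size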
#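 Test compounds were applied to CHO-M1 cells previously cultured for 16–30 h at 2000 per well. A small lithium amount accompanied them; after 30 min at 37C, IP1 was quantified by TR-FRET.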
# HPGD inh = qHTS Assay for Inhibitors of HPGD (15-Hydroxyprostaglandin Dehydrogenase); 15-hydroxyprostaglandin dehydrogenase [NAD(+)] (Homo sapiens), P15428; purified HPGD, NADH fluorescence kinetic, PGE2 substrate; Potency, µM, inactives show at the highest dose activity change, negative = inhibition, actives largely listed as inhibitors; 4.3% of 150,000 active; further: potency means the concentration at half of the fitted maximal effect
# Target sequence (P15428 whole entry, looked up): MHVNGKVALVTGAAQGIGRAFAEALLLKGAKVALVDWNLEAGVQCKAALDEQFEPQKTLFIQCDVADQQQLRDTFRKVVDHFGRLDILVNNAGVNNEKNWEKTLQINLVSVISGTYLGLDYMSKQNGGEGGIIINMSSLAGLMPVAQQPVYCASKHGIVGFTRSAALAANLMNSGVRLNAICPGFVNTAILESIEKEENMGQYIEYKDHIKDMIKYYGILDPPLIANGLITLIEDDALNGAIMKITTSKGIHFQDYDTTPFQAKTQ
#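 NADH formation kinetics: reaction with 30 uM PGE2 and 1 mM NAD+ (final), 20 nM enzyme, Tris-HCl pH 8 with Tween 20, after 15 min compound preincubation at room temperature. Fluorescence change, last versus first of five reads.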
# PNC assembly inh = High Content Assay for Compounds that inhibit the Assembly of the Perinucleolar Compartment | PC3M PTB-GFP, PNC prevalence imaging, 16 h; stronger effect = lower value | activity change (PNC), negative = inhibition, % at 10 µM | 3.1% of 140,000 active;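 active means readout at or below -70, meaning at least 70% loss of cells showing the perinucleolar compartment, a nuclear body marking cancer cells; inconclusive means readout between -30 and a set limit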;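 further: plate controls were DMSO wells for no effect and camptothecin positive control wells for full effect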
#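 Compounds are pinned in duplicate onto adhered PC3M cells stably expressing GFP-tagged PTB and incubated 16 h at 37 C. Cells are then fixed, nuclei stained with Hoechst, and PNC-positive cells counted.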
# ALDH1A1 block = qHTS Assay for Inhibitors of Aldehyde Dehydrogenase 1 (ALDH1A1). Aldehyde dehydrogenase 1A1 (Homo sapiens), P00352. Purified ALDH1A1, NADH fluorescence, propionaldehyde substrate. Potency, µM (highest dose often 75.3 µM), for the others: at the top dose activity, negative = inhibition, most hits filed as inhibitors. 7.3% of 220,000 active. AID 1030, 2008;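 further: potency means the concentration at half of the fitted maximal effect; plate controls were no enzyme wells and a reference inhibitor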
# IMPase inh = qHTS Assay for Identifying the Cell-Membrane Permeable IMPase Inhibitors | Inositol monophosphatase 1 (Rattus norvegicus), P97697 | CHO-M1 cells, IP1 accumulation, HTRF TR-FRET ratio | inhibition (IP1 accumulation), % at 46.1 µM | 120,000 tested, under 10 active | AID 901, 2007; active means well fitted curve in the direction sought with a large enough effect in the signal ratio, not every such curve was filed as active; inconclusive means small, poorly fitted or top-dose-only effect, or a change in a side signal; inactive means no such curve, though single readings can be large or run the other way; the % refers to the signal ratio;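 further: cells stimulated with carbachol in lithium chloride buffer; plate controls were DMSO basal wells for no effect and reference inhibitor wells for full effect; higher means more IMPase inhibition seen as more IP1 and lower FRET ratio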
# Target sequence (P97697 whole entry, looked up): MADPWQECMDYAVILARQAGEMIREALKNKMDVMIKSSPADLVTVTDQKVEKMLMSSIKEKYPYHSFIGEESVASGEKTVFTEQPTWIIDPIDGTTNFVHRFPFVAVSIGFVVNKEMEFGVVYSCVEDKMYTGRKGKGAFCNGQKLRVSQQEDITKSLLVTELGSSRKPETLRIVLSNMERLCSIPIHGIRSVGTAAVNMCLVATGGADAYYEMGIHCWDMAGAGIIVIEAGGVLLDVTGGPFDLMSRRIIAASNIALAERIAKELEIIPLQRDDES
#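 Cellular IMPase inhibition is scored as a rise in cytosolic IP1, detected by competitive TR-FRET between d2-labelled IP1 and a europium anti-IP1 antibody. M1-expressing CHO cells were stimulated with carbachol for 30 min at 37C, with lithium (50 mM LiCl) present in the buffer.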
# NPSR antagonist = qHTS Assay for Antagonists of the Neuropeptide S Receptor: cAMP Signal Transduction; 1% of 220,000 active; CHO-NPSR cells, cAMP TR-FRET, antagonist mode; Potency, µM (top dose mostly 38.3 µM), without a hit: at the top dose activity change, negative = inhibition, most hits filed as inhibitors; active means well fitted curve in the direction sought with a large enough effect; inconclusive means small, poorly fitted or top-dose-only effect, or another doubt; inactive means no such curve, though single readings can be large; an effect the other way counts as inactive or inconclusive; further: potency means the concentration at half of the fitted maximal effect; nearly all actives have a fitted effect of over 50% in size
# Starred values were filed as active, the others as inactive; ? = inconclusive; nt = not tested or not shown; [ ] = dose if it differs, or a comment. Unless noted, the call rests on the fitted dose curve; in most records, active means well fitted inhibition curve with a large enough effect (not every such curve was filed as active); inconclusive means small, poorly fitted or top-dose-only effect, or another doubt; inactive means no such curve, though single readings can be large or run the other way. Unless noted, on the % scale 0 is the no-effect control and ±100 the full control effect.
SMILES,IMPase Li inh,HPGD inh,PNC assembly inh,ALDH1A1 block,IMPase inh,NPSR antagonist
O=C(CCSc1ccccc1)Nc1ncccn1,7%,-12%,-14,1%,1,-3%[46.1 µM]
COc1ccc(-c2nc3cnc(OC)nc3n(CCc3ccccc3)c2=O)cc1,7.1µM*,nt,nt,?,nt,nt
COC(=O)c1ccc(NC2c3ncccc3C(=O)N2Cc2cccs2)cc1 (centres undefined),0%,nt,nt,?,nt,-20%
CC1=C(C(=O)Nc2ccc(F)c(F)c2)C(c2cccs2)NC(=S)N1 (centres undefined),2%,-6%,-17,0.63µM*,nt,-4%
Cn1c(SCc2cccc3ccccc23)nnc1-c1ccco1,21%[38.3 µM],?,-16,?,-5,-23%[46.1 µM]
Fc1ccc(NCc2nnc(SCc3nnc(-c4ccccc4)o3)n2Cc2ccccc2)cc1,1%[38.3 µM],28µM*,-14,-14%,6,?
Cc1ccc(NC(=O)CCC(=O)OCC(=O)c2ccc(Oc3ccc([N+](=O)[O-])cc3)cc2)cc1C,7%[38.3 µM],-15%,138,-11%,-1,-29%[46.1 µM]
Cc1cccc2c1N(CCCOc1ccc(C(C)(C)C)cc1)C(=O)C2=O,9%[38.3 µM],8.9µM*,?,0.089µM*,6,-16%[46.1 µM]
CCc1nc(C)cn1S(=O)(=O)c1cc(F)ccc1OC,7%,nt,nt,1%,nt,12%
COc1ccc(S(=O)(=O)NCCc2ccccc2)cc1,34%[38.3 µM],3%,23,?,12,-2%[46.1 µM]
CC(C)OC(=O)C1C2C=CC3(CN(C(C)c4ccc(Br)cc4)C(=O)C13)O2 (centres undefined),-4%[38.3 µM],-9%,23,-6%,2,29%[46.1 µM]
COC(=O)c1ccc(OC(=O)C2CC(=O)N(c3cccc(C)c3)C2)cc1 (centres undefined),21%[38.3 µM],?,-4,18µM*,1,10%[46.1 µM]
CCCCn1c(SCC(=O)Nc2nccs2)nc2ccccc2c1=O,-19%[38.3 µM],2%,59,3%,-11,-3%[46.1 µM]
COc1ccc(C(C)=O)cc1CSc1nnc(C)s1,8%[38.3 µM],18µM*,-3,?,-3,0%[46.1 µM]
COc1ccc(NC(=O)N2CCCC2C(=O)Nc2ccc(C)c(Cl)c2)cc1 (centres undefined),0%[38.3 µM],-5%,-11,11%,-1,-9%[46.1 µM]
O=C(O)c1ccc(/C=N/NC(=O)c2cc(-c3cccs3)nc3ccccc23)cc1,-2%,?,-107*,?,nt,-3%
COc1ccc(Cl)cc1NC(=O)NCCN1CCNC1=O,nt,nt,nt,nt,nt,-2%[7.67 µM]
C/C(Cc1ccccc1)=N\NC(=O)CCCCCC(=O)N/N=C(\C)Cc1ccccc1,1%[38.3 µM],-1%,90,11µM*,-1,-14%[46.1 µM]
O=C(CCSc1ccccc1)N1CCN(C(=O)c2ccco2)CC1,21%[38.3 µM],-14%,-91*,22µM*,-4,-12%[46.1 µM]
O=C(NCCCN1CCCC1)c1ccc(Cn2c(=S)[nH]c3ccc(Br)cc3c2=O)cc1,15%,nt,nt,22µM*,nt,-7%
c1ccc2c(CSc3nnc(-c4ccncc4)o3)cccc2c1,27%[38.3 µM],25µM*,4,-13%,8,?
CC(=O)c1c(C)[nH]c(C(=O)CSc2nc3ccc(C)cc3[nH]2)c1C,10%,-30%,-15,25µM*,3,-14%[46.1 µM]
Cc1ccccc1NC(=O)CCSc1nnnn1-c1ccccc1,-3%,-10%,43,8.9µM*,-5,-23%[46.1 µM]
CN(NC(=O)/C=C/C(=O)O)c1ncc(C(F)(F)F)cc1Cl,0%,nt,nt,2.8µM*,nt,21%
COC(=O)c1ccccc1S(=O)(=O)Nc1ccc(OC)nc1,27%[38.3 µM],-1%,-20,4%,?,-5%[46.1 µM]
CCOc1ccccc1NC(=O)CSc1nnc(-c2cnccn2)n1CC,28%[38.3 µM],-15%,?,?,6,-6%[46.1 µM]
N#Cc1ccccc1Sc1ccccc1C(=O)OCc1nnc(-c2ccccc2)o1,29%[38.3 µM],8.9µM*,-5,-4%,17,?
